Shown are actives, neighbours in structure and some others; about 1.8% of the full set was active somewhere.
PHOSPHO1 block = PHOSPHO1 (human) inhibition; Q8TCT1; recombinant PHOSPHO1, absorbance phosphatase assay; inhibition, % at 13.3 µM; 1.1% of 290,000 active; AID 1565; in the data active = inhibition above about 60%
NadD block = inhibitors of Staphylococcus aureus NadD | purified NadD enzyme, colorimetric absorbance read-out | 0.78% of 360,000 active | inhibition, % at 20 µM; in the data active = inhibition above about 26%
p-CIP stab down = p/CIP protein destabilization. decrease of EGFP signal, % at 10 µM. F442A p/CIP-EGFP cells, EGFP fluorescence, 16 h. 0.01% of 290,000 active. AID 1984;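 active = EGFP signal decrease of at least 30% at 10 µM or well 3 SD below plate mean, unless failing retest; inactive = the rest, including hits failing retest or dose response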
Target sequence (Q05BA5 1-1403): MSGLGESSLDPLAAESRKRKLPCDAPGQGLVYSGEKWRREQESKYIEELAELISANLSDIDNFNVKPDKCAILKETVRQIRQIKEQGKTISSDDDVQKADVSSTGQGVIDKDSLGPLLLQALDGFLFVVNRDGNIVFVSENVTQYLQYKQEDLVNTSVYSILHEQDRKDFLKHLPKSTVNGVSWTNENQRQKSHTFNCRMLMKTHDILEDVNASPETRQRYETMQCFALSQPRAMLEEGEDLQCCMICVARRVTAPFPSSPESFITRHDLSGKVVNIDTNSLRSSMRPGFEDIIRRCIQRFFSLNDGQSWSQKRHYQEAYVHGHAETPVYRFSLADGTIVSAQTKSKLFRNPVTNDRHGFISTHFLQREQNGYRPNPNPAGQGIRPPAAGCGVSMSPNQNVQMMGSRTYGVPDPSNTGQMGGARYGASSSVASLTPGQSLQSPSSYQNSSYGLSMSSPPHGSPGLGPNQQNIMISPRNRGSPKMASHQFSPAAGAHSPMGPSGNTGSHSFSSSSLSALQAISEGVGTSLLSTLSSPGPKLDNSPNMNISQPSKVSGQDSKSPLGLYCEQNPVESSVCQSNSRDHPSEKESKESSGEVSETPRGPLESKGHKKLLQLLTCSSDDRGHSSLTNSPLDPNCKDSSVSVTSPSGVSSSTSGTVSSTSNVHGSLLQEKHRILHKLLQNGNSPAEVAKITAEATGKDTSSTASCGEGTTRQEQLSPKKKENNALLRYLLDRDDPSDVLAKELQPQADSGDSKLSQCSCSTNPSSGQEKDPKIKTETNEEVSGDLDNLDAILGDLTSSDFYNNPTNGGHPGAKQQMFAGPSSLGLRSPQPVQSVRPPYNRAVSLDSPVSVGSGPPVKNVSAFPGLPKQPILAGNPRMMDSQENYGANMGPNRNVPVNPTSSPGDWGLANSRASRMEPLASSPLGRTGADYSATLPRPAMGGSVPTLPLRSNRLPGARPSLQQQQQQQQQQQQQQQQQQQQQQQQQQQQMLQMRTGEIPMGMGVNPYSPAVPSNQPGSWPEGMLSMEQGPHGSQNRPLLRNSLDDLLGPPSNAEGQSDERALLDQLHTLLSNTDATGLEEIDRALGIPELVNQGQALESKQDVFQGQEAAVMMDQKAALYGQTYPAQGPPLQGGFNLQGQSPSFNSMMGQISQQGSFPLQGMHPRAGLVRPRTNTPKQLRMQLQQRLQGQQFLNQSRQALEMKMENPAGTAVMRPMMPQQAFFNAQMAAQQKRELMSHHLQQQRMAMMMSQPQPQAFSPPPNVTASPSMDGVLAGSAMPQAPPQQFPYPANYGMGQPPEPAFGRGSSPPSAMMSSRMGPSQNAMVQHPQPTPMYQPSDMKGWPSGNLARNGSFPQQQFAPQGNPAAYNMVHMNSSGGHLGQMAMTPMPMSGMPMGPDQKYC
SUMO HTRF inh = SUMOylation inhibition. P63279. HTRF SUMOylation assay, SAE1/SAE2 + UBC9, in vitro. inhibition, % at 35 µM. 0.36% of 290,000 active. AID 2006; in the data active = inhibition above about 50%, passing the limit was not always enough
NadD conf = NadD (S. aureus) inhibition, single concentration confirmation; shares compounds with NadD block; purified S. aureus NadD, colorimetric enzyme assay; inhibition, % at 20 µM; 13% of 2,000 active; in the data active = inhibition mostly above about 42%, no sharp cut-off; inactive = mostly below about 42%
A number is an active result; n = inactive; x = no result shown; ! = not active in a repeat.

SMILES | PHOSPHO1 block | NadD block | p-CIP stab down | SUMO HTRF inh | others
O=C1NC(=O)N(c2cccc(Cl)c2)C(=O)/C1=C\c1ccc(Sc2nc3ccccc3[nH]2)o1 | n | 65 | n | n
Cc1ccc2nc(-c3ccc(CN4CCC(n5c(=O)[nH]c6ccccc65)CC4)cc3)c(-c3ccccc3)nc2c1 | x | n | x | x
Nc1cc2nc3ccccc3nc2cc1N | 60 | n | n | 81
O=C1NC(=O)N(CCc2ccc(F)cc2)C(=O)/C1=C/c1ccco1 | n | 34 | n | n
Cc1cccc(C)c1-n1nnnc1C(CCc1ccccc1)N1CCC(n2c(=O)[nH]c3ccccc32)CC1 (stereo not given) | x | 30 | x | x | NadD conf=n
O=c1[nH]c(=S)[nH]c(O)c1N=Nc1ccc(S(=O)(=O)N2CCc3ccccc32)cc1 | n | 49 | n | n | NadD conf=70
CN1C(=O)C[N+]([O-])=C(c2ccccc2)c2cc(Cl)ccc21 | x | n | x | x
Cc1ccsc1C(=O)C1CCCN(Cc2ccc(-n3cccn3)cc2)C1 (stereo not given) | n | n | n | 65
COC(=O)[C@@H]1N=C(c2ccc(OC)cc2)O[C@]12C(=O)N(Cc1ccc(OC)cc1)c1ccccc12 | x | n | x | x
CCCCn1c(=O)c(C(=O)Nc2ccccc2C)c(O)c2ccccc21 | n | n | n | n
O=C(c1cccn2c(=O)c3ccc(Cl)cc3nc12)N1CCC2(CC1)OCCO2 | n | n | n | 58
O=C1NC(=O)N(c2ccccc2F)C(=O)/C1=C/c1ccc(Sc2nc3ccccc3[nH]2)o1 | n | 45 | n | n
COc1ccc(-c2ccc3c(c2)CN(C(=S)NCCc2ccccc2)Cc2cnnn2-3)cc1 | x | n | x | x
CN(C)c1ccc(NC(=O)CN2C(=O)CN=C(c3ccccc3)c3cc(Cl)ccc32)cc1 | 60 | n | n | n
O=C1NC(=O)N(c2ccccc2)C(=O)/C1=C/c1ccc(Sc2ccccc2)o1 | n | 37 | n | n
Cc1ccc(NC(=O)CN2C(=O)CN=C(c3ccccc3)c3cc(Cl)ccc32)cc1 | n | n | n | n
O=C1NC(=S)NC(=O)C1=Cc1ccc2c(c1)CCN2CCCCl | n | 53 | n | n
O=C(NN=Cc1ccc(N(CCCl)CCCl)cc1)c1cc(=O)[nH]c(=O)[nH]1 | x | n | x | x
NNC(=O)c1nc[nH]c1C(=O)Nc1ccc(Cl)cc1C(=O)c1ccccc1 | n | 48 | n | n | NadD conf=n
CCOc1cc(C=C2C(=O)NC(=S)NC2=O)ccc1O | x | n | x | x
O=C1c2ccccc2-n2nnc(-c3ccccc3)c2C2c3ccccc3CCN12 (stereo not given) | x | n | x | x
O=C(c1cccn2c(=O)c3cc(Br)ccc3nc12)N1CCC2(CC1)OCCO2 | n | n | n | n
C[C@@H]1C(=O)O[C@H]2[C@H](O)[C@]34[C@@H]5OC(=O)[C@]3(OC3OC(=O)[C@H](O)C34[C@H](C(C)(C)C)[C@@H]5O)[C@@]12O (stereo not given in full) | x | n | x | x
COc1ccc2nc(-c3ccc(CN4CCC(n5c(=O)[nH]c6ccccc65)CC4)cc3)c(-c3ccccc3)nc2c1 | x | 37 | x | x | NadD conf=n
COc1ccc(/C=C2/C(=O)N(Cc3ccco3)C(=O)N(C(C)C)C2=O)cc1 | n | 34 | n | n
SMILES | PHOSPHO1 block | NadD block | p-CIP stab down | SUMO HTRF inh | others
O=C(Cc1cc(=O)oc2cc(O)ccc12)NN=Cc1ccc(N(CCCl)CCCl)cc1 | x | 54 | x | x | NadD conf=49
CCOC(=O)CNC(=O)N1Cc2cc(-c3ccc(OC)cc3)ccc2-n2nncc2C1 | x | n | x | x
CCOC(=O)CC1c2ccccc2-n2nncc2CN1CC1CCCCC1 (stereo not given) | x | n | x | x
CN1C(=O)NC(=O)[C@]2(Cc3ccccc3N3CCN(c4ccccc4)CC32)C1=O (stereo not given in full) | 65 | n | n | n
c1ccc2c(CN3CCN(C4CCCCC4)CC3)c[nH]c2c1 | n | 38 | n | n | NadD conf=n
O=C1NC(=O)[C@]2(Cc3ccccc3N3CCN(c4ccccc4)CC32)C(=O)N1c1ccccc1 (stereo not given in full) | n | n | n | n
COc1cc2c(cc1OC)-c1c3c(cc4c1[C@@H](C2)N(C)CC4)OCO3 | n | n | n | n
O=C1NC(=O)C(Cc2ccccc2)(Cc2ccccc2)C(=O)N1Cc1ccccc1 | x | n | x | x
CCOC(=O)CNC(=O)N1Cc2cc(-c3cccc(F)c3)ccc2-n2nncc2C1 | x | n | x | x
COCCNC(=O)Cn1cc(/C=C2\C(=O)NC(=O)N(c3ccccc3F)C2=O)c2ccccc21 | n | n | n | n
O=C1NC(=O)N(Cc2ccco2)C(=O)/C1=C/c1ccc(-c2cccc([N+](=O)[O-])c2)o1 | n | 67 | n | x
COc1cc2c(cc1O)C[C@H]1NCCc3cc4c(c-2c31)OCO4 | n | 34 | n | n | NadD conf=n
CN1C[C@H](CO)C=C2c3cccc4[nH]cc(c34)C[C@H]21 | n | n | n | 65
C[C@@H]1CN([C@H](C)CO)C(=O)CCCn2nncc2CO[C@H]1CN(C)C(=O)Oc1cccc2ccccc12 | x | n | x | x
O=C1NC(=O)N(c2ccccc2)C(=O)/C1=C/c1ccoc1 | n | n | n | n
CCC1C2CC3C4N(C)c5ccccc5C45CC(C2C5O)N3C1O (stereo not given) | x | n | x | x
C/C(=N\Nc1cccc2ccccc12)c1c(O)n(Cc2ccccc2)c(=O)[nH]c1=O | n | n | n | 52
CC(C)N1CCOC(c2ccc(O)c(O)c2)C1 (stereo not given) | x | n | x | x
CC(C)[C@H]1C(=O)N2CCC[C@H]2[C@]2(O)O[C@](NC(=O)[C@@H]3C=C4c5cccc6[nH]cc(c56)C[C@H]4N(C)C3)(C(C)C)C(=O)N12 | n | n | n | n
CCOC(=O)C1C(OC(=O)c2ccccc2)CC2CCC1N2C (stereo not given) | x | n | x | x
CC(=O)[C@@]1(O)CCC2C3CC=C4C[C@@H](O)CC[C@]4(C)C3CC[C@@]21C (stereo not given in full) | x | n | x | x
CN(C)[C@@H]1C(=O)C(C(N)=O)=C(O)[C@@]2(O)C(=O)C3=C(O)c4c(O)cccc4[C@@](C)(O)[C@H]3[C@H](O)[C@@H]12 | n | 38! | n | n
O=C1NC(=O)[C@]2(Cc3ccccc3N3CCN(c4ccccc4)CC32)C(=O)N1Cc1ccccc1 (stereo not given in full) | 72 | 48 | n | n
CC(C)CCn1c(=O)c(C(=O)Nc2ccccc2S(N)(=O)=O)c(O)c2ccccc21 | n | 49 | n | n | NadD conf=n
CCOC(=O)/C(CCCN(CC)CC)=N\O | 95 | n | n | n
SMILES | PHOSPHO1 block | NadD block | p-CIP stab down | SUMO HTRF inh | others
COc1ccc(-c2ccc3c(c2)CN(C(=O)CCc2ccccc2)Cc2cnnn2-3)cc1 | x | n | x | x
CCOC(=O)c1cccc(C2=C(CNC(=O)c3cccnc3)[C@H]3CC[C@@H](C2)N3Cc2ccccc2)c1 | x | n | x | x
NCCc1cc(O)c(O)cc1O | x | 65 | x | x
O=C1NCN(c2ccccc2)C12CCN(C(c1cc3ccccc3o1)c1nnnn1C1CCCCC1)CC2 (stereo not given) | x | n | x | x
Cc1ccc(/C=C2/C(=O)NC(=O)N(CCc3ccc(F)cc3)C2=O)o1 | n | n | n | n
CC[C@H]1CN2CCC1C[C@H]2[C@H](O)c1ccnc2ccc(OC)cc12 (stereo not given in full) | x | 48 | x | x | NadD conf=n
CN(C)[C@@H]1C(=O)C(C(N)=O)=C(O)[C@@]2(O)C(=O)C3=C(O)c4c(O)cccc4[C@@](C)(O)C3C[C@@H]12 (stereo not given in full) | x | n | x | x
